# Bioassay records: PubChem, National Center for Advancing Translational Sciences (NCATS)
# Rows were chosen to be rich in hits. Some 10% of all compounds tested hit in one or more screens of this group.
# hNpr1 antagonist: human Npr1 receptor antagonism. P16066. Potency, µM (highest dose often 46.3 µM), for inactives: top-dose activity change, negative = inhibition, hits mostly inhibitors. hit rate 1.6% among 76,000. AID 1347048. HEK293 hNpr1 GloSensor cGMP, ANP-stimulated luminescence; calls by dose curve; also: % is scaled to controls: 0 for no effect and ±100 for the full control effect; nearly all actives have a fitted effect of over 60% in size
#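 Compound pre-incubated 30 min at room temperature on GloSensor-loaded HEK293 cells stably carrying hNpr1 and the pGS-40F cGMP biosensor. Stimulation uses hNppA at 0.1 nM final; luminescence is taken at baseline and 20 min post-agonist.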
# 3T3 cytotox: kills NIH 3T3 cells; NIH 3T3 viability, CellTiter-Glo ATP luminescence, 48-72 h; hit rate 4.3% among 94,000; Potency, µM (highest dose often 96.7 µM), inactives show at the top dose activity change, negative = cytotoxicity, actives largely listed as inhibitors; also: % is scaled to controls: 0 for no effect and ±100 for the full control effect; nearly all actives have a fitted effect of over 55% in size
#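 NIH 3T3 cells at 400 cells/well received 23 nL of compound by pintool and were incubated 48 or 72 h at 37 °C. Viability was read as ATP-coupled CellTiter-Glo luminescence.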
# GPT2 inhibitor: inhibitors of human GPT2 alanine aminotransferase | Q8TD30 | hit rate 0.25% among 100,000 | Potency, µM (highest dose often 57.7 µM), inactives show top-dose activity change, negative = inhibition, hits mostly inhibitors | Recombinant GPT2, coupled pyruvate oxidase/HRP Amplex Red fluorescence; also: % is scaled to controls: 0 for no effect and ±100 for the full control effect; nearly all actives have a fitted effect of over 60% in size
#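 Fluorescence read-out: pyruvate from GPT2 turnover coupled to pyruvate oxidase, HRP and Amplex Red (0.2mM ThPP, 0.2U/mL PO and HRP, 50uM Amplex final). Substrates 250uM a-KG, 2mM L-alanine; enzyme 10ng/uL; 30 min RT.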
# HEK293 tox: HEK 293 cell cytotoxicity; HEK 293 viability, ATP luminescence (CellTiter-Glo), 48-72 h; Potency, µM (top dose mostly 115 µM), for the others: at the top dose activity change, negative = cytotoxicity, actives largely listed as inhibitors; hit rate 6.6% among 94,000; AID 1345083; also: % is scaled to controls: 0 for no effect and ±100 for the full control effect; nearly all actives have a fitted effect of over 60% in size
#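 HEK 293 cells seeded at 250 cells/well were exposed to compound for 48 or 72 hr at 37 degree Celsius. Viability taken as ATP content by CellTiter-Glo luminescence.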
# Luciferase inh: inhibitors of firefly (Photinus pyralis) luciferase; purified P. pyralis luciferase, luminescence, biochemical; Potency, µM (highest dose often 115 µM), hits mostly inhibitors; hit rate 2.5% among 76,000; also: % is scaled to controls: 0 for no effect and ±100 for the full control effect; nearly all actives have a fitted effect of over 65% in size
#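 Inhibitors were tested against purified firefly luciferase in a biochemical, low-substrate format (both substrates at 10uM) and luminescence measured with a CCD imager.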
# NPR1 antag cnf: confirmation of human Npr1 natriuretic peptide receptor antagonists | Potency, µM (series often up to 57.6 µM), for the others: at the highest dose activity change, negative = inhibition, most hits filed as inhibitors | shares compounds with hNpr1 antagonist | hit rate 76% among 1,400 | HEK293 hNpr1 cGMP GloSensor luminescence, ANP-stimulated | AID 1347044; calls by dose curve; also: nearly all actives have a fitted effect of over 70% in size
# Npr2 selectivity: hNpr2 antagonism, selectivity versus Npr1. shares compounds with hNpr1 antagonist. HEK293 hNpr2 GloSensor cGMP luminescence, CNP-stimulated. Potency, µM (series often up to 57.6 µM), for the others: at the highest dose activity change, negative = inhibition, most hits filed as inhibitors. hit rate 67% among 1,400; calls by dose curve; also: nearly all actives have a fitted effect of over 70% in size
# Target sequence (P20594 whole entry, looked up): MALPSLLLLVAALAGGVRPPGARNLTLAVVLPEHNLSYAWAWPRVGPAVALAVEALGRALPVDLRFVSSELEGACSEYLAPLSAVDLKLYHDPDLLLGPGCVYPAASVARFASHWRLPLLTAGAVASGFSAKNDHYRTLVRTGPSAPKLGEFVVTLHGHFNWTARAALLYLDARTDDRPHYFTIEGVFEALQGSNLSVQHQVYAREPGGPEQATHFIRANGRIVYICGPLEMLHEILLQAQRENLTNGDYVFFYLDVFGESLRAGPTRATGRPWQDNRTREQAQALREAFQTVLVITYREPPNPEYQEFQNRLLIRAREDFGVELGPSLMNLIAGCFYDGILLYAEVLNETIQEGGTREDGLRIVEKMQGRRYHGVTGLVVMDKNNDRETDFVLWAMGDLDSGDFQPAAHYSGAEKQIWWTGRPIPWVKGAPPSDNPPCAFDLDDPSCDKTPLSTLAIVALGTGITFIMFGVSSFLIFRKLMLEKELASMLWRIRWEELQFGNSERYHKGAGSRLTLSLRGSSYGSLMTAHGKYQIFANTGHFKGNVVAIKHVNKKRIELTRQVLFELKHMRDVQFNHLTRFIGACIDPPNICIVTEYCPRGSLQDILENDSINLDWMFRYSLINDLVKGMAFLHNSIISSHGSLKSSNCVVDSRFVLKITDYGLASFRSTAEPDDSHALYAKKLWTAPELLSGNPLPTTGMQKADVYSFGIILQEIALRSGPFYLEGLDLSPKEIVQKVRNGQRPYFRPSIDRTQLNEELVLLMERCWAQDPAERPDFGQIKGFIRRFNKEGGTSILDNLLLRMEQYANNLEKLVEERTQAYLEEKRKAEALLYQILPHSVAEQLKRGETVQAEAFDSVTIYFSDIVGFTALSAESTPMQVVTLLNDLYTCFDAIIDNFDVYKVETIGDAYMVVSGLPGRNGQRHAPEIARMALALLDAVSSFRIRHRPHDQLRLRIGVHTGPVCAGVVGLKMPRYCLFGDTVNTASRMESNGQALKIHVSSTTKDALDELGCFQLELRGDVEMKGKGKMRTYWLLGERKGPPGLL
# FLuc inh counter: FLuc enzyme inhibition, Npr1 counter-screen | shares compounds with hNpr1 antagonist | purified FLuc enzyme, luminescence, Km substrate | Potency, µM (series often up to 57.6 µM), without a hit: top-dose activity change, negative = inhibition, most hits filed as inhibitors | hit rate 0.7% among 1,400; also: 0% is about no effect
# GloSensor ctrl: control cell line activity, Npr1 antagonist counter-screen; shares compounds with hNpr1 antagonist; HEK293 GloSensor cGMP, SNP-stimulated, luminescence; Potency, µM (highest dose often 57.6 µM), without a hit: at the top dose activity change, negative = inhibition, actives largely listed as inhibitors; hit rate 69% among 1,400; AID 1347051; calls by dose curve; also: % is scaled to controls: 0 for no effect and ±100 for the full control effect; nearly all actives have a fitted effect of over 70% in size
# * = called active by the depositor; i = inactive; ? = inconclusive; . = no result shown; [ ] = dose if it differs, or a comment. Unless noted, calls follow the shape of the dose curve; as a rule, active = well fitted curve in the direction sought with a large enough effect; inconclusive = small, poorly fitted or top-dose-only effect, or another doubt; inactive = no such curve, though single readings can be large; an effect the other way counts as inactive or inconclusive. Potency is read from the fitted curve at half-maximal effect.
SMILES,hNpr1 antagonist,3T3 cytotox,GPT2 inhibitor,HEK293 tox,Luciferase inh,NPR1 antag cnf,Npr2 selectivity,FLuc inh counter,GloSensor ctrl
O[C@@H]1C[C@@H](c2nc(-c3ccccc3)no2)N(Cc2ccc(F)cc2)C1,1%[70.6 µM],?,3%[88.5 µM],-28%[172 µM],i,.,.,.,.
OCC1(CCOc2ccccc2)CCCN(c2ncnc3sccc23)C1 (centres undefined),1.8µM*,?,-9%,?,i,2.7µM*,3.9µM*,0%,2.2µM*
CCc1ccc(C(=O)N2CCC(Cc3nc(-c4ccc(OC)cc4)no3)CC2)cc1,3.5µM*,?,-17%,?,i,6.1µM*,9.7µM*,-1%,6.9µM*
Cc1nn(C)c(C)c1CCC(=O)N1CCC(Cc2noc(-c3ccc(F)cc3)n2)C1 (centres undefined),16µM*,?,3%,?,i,27µM*,?,2%,34µM*
COC(=O)c1ccc2nc(CO[C@H]3CN(Cc4ccc(Cl)cc4)C[C@H]3F)[nH]c2c1,32µM*,89µM*,i,?,i,40µM*,35µM*,-11%[86.2 µM],35µM*
FC(F)(F)c1cccc(C2=NOC3(CCCN(Cc4cccc5ccccc45)C3)C2)c1 (centres undefined),8%,?,i,?,i,.,.,.,.
O=C(Nc1cccc(Br)c1)C1CCN(c2cc(C(F)(F)F)ncn2)CC1,11µM*,?,i,45µM*,i,22µM*,22µM*,-1%,24µM*
COc1ccc(C2=NOC3(CCN([S+](=O)([O-])c4cccc(C(F)(F)F)c4)C3)C2)cc1 (centres undefined),16µM*,?,-8%,?,i,?,31µM*,4%,?
OCC1CN(c2ncccn2)CC12CCN(Cc1c[nH]c3ccccc13)CC2 (centres undefined),1%,-11%,?,-5%,i,.,.,.,.
CC(=O)NCC1CCCN(Cc2ccc(-c3ccccc3C#N)o2)C1 (centres undefined),-22%,-26%,i,-21%,i,?,?,-1%,8%
COc1ccc(NC(=O)O[C@@H]2CO[C@H]3[C@@H]2OC[C@@H]3NC(=S)Nc2ccc(Cl)cc2)cc1,13µM*,?,2%,45µM*,i,24µM*,?,1%,24µM*
COc1ccc(S(=O)(=O)N2CCc3c(C(=O)Nc4cccc(C)c4)cccc32)cc1,?,?,4%,18µM*,i,?,?,-11%,?
COc1cc(C)c(Sc2cnc(NC(=O)c3ccc(CNC(C)C(C)(C)C)cc3)s2)cc1C(=O)N1CCN(C(C)=O)CC1 (centres undefined),.,.,i,.,.,.,.,.,.
Cc1ccc(NC(=O)C2CCN(c3cc(C(F)(F)F)ncn3)CC2)cc1Cl,10µM*,18µM*,i,?,i,12µM*,19µM*,-1%,12µM*
CN(C)c1ccc(C(=O)N2CCC3(CC2)N=C(c2ccc(Br)cc2)NO3)cc1,11µM*,-17%,i,?,i,19µM*,22µM*,0%,15µM*
CCOc1ccc(-c2[nH]ncc2CN)cc1,1%,?,-12%,?,i,.,.,.,.
COc1ccc(NC(=O)c2cccc3c2CCN3C(=O)c2ccc(F)cc2)c(OC)c1,18µM*,?,?,32µM*,i,24µM*,24µM*,-12%,22µM*
COc1ccccc1C(=O)NC1CCN(c2cc(C(F)(F)F)nc(C)n2)CC1,?,?,3%,?,i,?,-29%,3%,?
COc1ccc(CCNC(=O)c2ccc3c(c2)N(C)C2CCCN2C3=O)cc1OC (centres undefined),-14%,-22%,i,-13%,i,.,.,.,.
COc1cc(CN2CCC(C)(NC(C)=O)CC2)cc(-c2ccncc2)c1,.,.,.,.,.,22µM*,8.9µM*,2%[86.2 µM],-18%[86.2 µM]
Cc1ccc(SCCN(C)c2cc(C3CC(O)C3)nc(N)n2)cc1 (centres undefined),13µM*,?,-13%,28µM*,i,24µM*,22µM*,4%,22µM*
O=C(c1ccc2c(c1)OCO2)N1CCC2(CC1)N=C(c1ccc(Cl)cc1)NO2,?,-17%,-8%,?,i,.,.,.,.
O=C1[C@@H]2C[C@@H](CN2Cc2ccc(C(F)(F)F)cc2)Oc2ccccc2N1Cc1cccnc1,-28%,?,4%,35µM*,i,?,-18%,-9%,-1%
COc1ccc(C(=O)Nc2ccc([C@H]3OCC(=O)N[C@@H]3CO)cc2)cc1OC,-1%[70.6 µM],-26%[174 µM],-2%[88.5 µM],-9%[172 µM],i,.,.,.,.
O=C(OCc1ccccc1)N1CCC2(CC1)C(=O)NN=C2c1cccnc1,?,?,i,?,i,19µM*,22µM*,1%,17µM*
SMILES,hNpr1 antagonist,3T3 cytotox,GPT2 inhibitor,HEK293 tox,Luciferase inh,NPR1 antag cnf,Npr2 selectivity,FLuc inh counter,GloSensor ctrl
COc1ccc(-c2noc(CC3CCN(C(=O)c4cc(Cl)ccc4OC)CC3)n2)cc1,-29%,?,i,32µM*,i,22µM*,24µM*,-5%,22µM*
Cc1nn2c(c1-c1ccccc1Oc1ccccc1)N(Cc1ccccc1O)CCC2,7.9µM*,11µM*,-24%[88.5 µM],10µM*,i,3.1µM*,13µM*,-2%[86.2 µM],2.2µM*
CC(C)(C)c1noc(-c2nnn3c2COC(c2ccc(F)cc2)C3)n1 (centres undefined),?,-17%,i,?,i,?,?,3%,-24%
CCCc1ccc(S(=O)(=O)N(C)CC2CCOC2)cc1 (centres undefined),-15%,-27%,i,?,i,.,.,.,.
CN(C)C(=O)c1ccc(CC2CCN(C(=O)CC3CCCCC3)CC2)cc1,11µM*,?,i,35µM*,i,15µM*,19µM*,3%,15µM*
Cc1cccc(CNC(=O)CCC2CCN(S(=O)(=O)c3ccccc3)CC2)c1,-6%,-27%,-9%,?,i,.,.,.,.
Cc1cn2nc(C(=O)N3CCC(C(=O)NCc4ccccn4)CC3)cc2c(=O)[nH]1,18%,-6%,i,-4%,i,.,.,.,.
